Screening data from PubChem BioAssay.
Rows were chosen to be rich in hits. Some 3.5% of all compounds tested hit in one or more screens of this group.
FBW7 activator – FBW7 E3 ligase activators, primary screen, biochemical, AlphaScreen, human; F-box/WD repeat-containing protein 7 (Homo sapiens), Q969H0; hit rate 0.13% among 650,000; normalized activity (activation), % at 26.1 µM; AID 1259310, 2017; AlphaScreen FBW7–phospho-cyclin E peptide binding, activator screen; in the data active = normalized activity above about 1.9%;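 note: purified mutant Fbw7 with reduced substrate affinity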
Target sequence (Q969H0 whole entry, looked up): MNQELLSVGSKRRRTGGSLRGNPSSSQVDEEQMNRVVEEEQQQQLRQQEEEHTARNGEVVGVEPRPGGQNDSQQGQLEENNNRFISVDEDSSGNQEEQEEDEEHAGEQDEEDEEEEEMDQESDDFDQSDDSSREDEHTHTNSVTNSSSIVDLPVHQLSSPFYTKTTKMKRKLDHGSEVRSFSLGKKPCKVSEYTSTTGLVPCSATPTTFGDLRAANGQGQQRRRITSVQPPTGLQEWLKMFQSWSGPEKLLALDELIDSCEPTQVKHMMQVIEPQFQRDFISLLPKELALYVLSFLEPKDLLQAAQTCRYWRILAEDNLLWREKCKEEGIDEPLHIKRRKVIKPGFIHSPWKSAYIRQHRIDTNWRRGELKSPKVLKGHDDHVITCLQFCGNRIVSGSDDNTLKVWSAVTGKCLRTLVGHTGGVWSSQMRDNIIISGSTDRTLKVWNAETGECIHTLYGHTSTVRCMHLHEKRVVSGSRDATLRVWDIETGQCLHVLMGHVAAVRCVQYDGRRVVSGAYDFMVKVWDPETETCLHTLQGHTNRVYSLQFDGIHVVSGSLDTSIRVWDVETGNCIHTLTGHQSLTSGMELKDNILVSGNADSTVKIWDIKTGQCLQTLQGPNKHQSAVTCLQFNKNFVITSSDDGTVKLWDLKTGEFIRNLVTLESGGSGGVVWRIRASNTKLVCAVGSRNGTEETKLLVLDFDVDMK
TEAD-YAP inh – TEAD-YAP interaction inhibition, primary screen, TEAD-YAP interaction inhibitor project, luminescence, HEK-TIYL cells. TEAD-Gal4/YAP UAS-luciferase luminescence. AID 1259422, 2018. inhibition, % at 9.12 µM. hit rate 1.4% among 640,000; in the data active = inhibition above about 32%;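 note: 0% = median of test compound wells and 100% = reference inhibitor wells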
MITF primary – MITF inhibitors, primary screen, biochemical, AlphaScreen, human; Microphthalmia-associated transcription factor (Homo sapiens), O75030; AlphaScreen MITF homodimerization, bead proximity signal; inhibition, % at 2.6 µM; hit rate 0.91% among 650,000; AID 1259374, 2018; in the data active = inhibition above about 50%;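 note: 0% = vehicle wells with protein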
GPR151 activ – activators of human GPR151, primary screen, cell-based, PathHunter beta-arrestin, luminescence; G-protein coupled receptor 151 (Homo sapiens), Q8TDV0; PathHunter beta-arrestin GPR151 cells; activation, % at 11.2 µM; hit rate 1% among 650,000; in the data active = activation above about 4.9%;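 note: 0% = median of compound wells and 100% = cells with positive control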
* hit, by the source's call.

SMILES | FBW7 activator | TEAD-YAP inh | MITF primary | GPR151 activ
COc1cc(OC)cc(C(=O)Nc2nc(-c3ccccn3)cs2)c1 | 0 | 49* | 18 | 0
COc1cc(/C=C(\C#N)c2ccc([N+](=O)[O-])cc2)cc([N+](=O)[O-])c1O | 0 | -1 | 21 | 0
CC1CCc2nc(/C(C#N)=C\c3ccco3)sc2C1 (stereo not given) | 0 | 70* | -2 | -1
CCN1/C(=C/c2ccc3ccccc3[n+]2CC)Sc2ccc(I)cc21 | 0 | 68* | 18 | 4
Cc1cc(N)nc(Nc2cnccn2)n1 | 0 | -6 | 6 | 0
COc1ccc(C2C=C(c3ccc(Br)cc3)Nc3nc4ccccc4n32)cc1 (stereo not given) | 0 | -64 | 5 | 2
N#CCCN(C(=O)CCl)c1ccccc1 | 0 | 65* | -4 | 2
Nc1nnc(CC(=O)N2CCCCC2)s1 | 2.1* | 5 | 12 | -1
CC(=O)Nc1cccc(NC(=O)CSc2nc(-c3ccco3)cc(C(F)(F)F)n2)c1 | 0 | 42* | 8 | 2
CC(C)n1cnc2c(NCc3nc4ccccc4[nH]3)nc(Nc3ccccc3)nc21 | 0 | 64* | -5 | -1
CCn1nnc(NC(=O)c2ccc(OC(C)C)cc2)n1 | 0 | 44* | 9 | -5
Cc1oc(-c2ccc(Cl)cc2)nc1CS(=O)CC(=O)NC(C)c1ccccc1 (stereo not given) | 1 | -7 | 15 | -1
CC(C)N(CCNC(=O)c1cccc(Oc2ccccc2)n1)C(C)C | 3.1* | 13 | -2 | -1
Cc1ccc(NC(=O)c2cc([N+](=O)[O-])cc(Cl)c2O)c(C)c1 | 0 | 53* | 6 | -9
COC(=O)[C@H]1CCc2ccccc2N1C(=O)C1CCCC1 | 0 | 0 | 3 | 0
COc1ccccc1CCN1C(=O)CCC1CCNCc1ccccc1 (stereo not given) | 0 | -5 | -7 | -2
O=C1CCCN1CCCNc1nc2ncnc(Nc3ccccc3)c2[nH]1 | 0 | -4 | -10 | -2
CCOC(=O)CCCCNCc1ccccc1F | 0 | 2 | 7 | 1
COc1ccc(-c2nc(Nc3ccc(NC(C)=O)cc3)c3ncn(-c4ccccc4)c3n2)cc1 | 1 | 41* | 10 | 0
O=C(CSc1nc2ccccc2nc1Cc1ccc(F)cc1)Nc1ccccc1C(F)(F)F | 1 | 4 | 8 | -1
Cc1ccc(C2C(C#N)=C(N)Oc3c2ccc2cccnc32)cc1 (stereo not given) | 0 | 37* | 0 | 2
COCCCn1c(=O)[nH]c2ncc(-c3ccccc3)nc21 | -1 | 9 | -5 | -1
O=c1[nH]c2nonc2nc1Nc1ccc(Cl)cc1 | 0 | -5 | -10 | 0
O=C(CSc1nnc2c(n1)[nH]c1ccccc12)Nc1ccc(C(=O)N2CCCCC2)cc1 | 0 | 34* | 10 | 1
CC(C)n1cnc2c(NC3CC3)nc(-c3ccc(C(N)=O)cc3)nc21 | 1 | 40* | 13 | -1
SMILES | FBW7 activator | TEAD-YAP inh | MITF primary | GPR151 activ
Cc1ccc(S(=O)(=O)N2CCCCC2CCNC(=O)C(=O)NCc2cccs2)cc1 (stereo not given) | 1 | 48* | 9 | 0
CSc1nnc(NC(=O)c2ccccc2Cl)s1 | 0 | 39* | 22 | -11
CC(Oc1ccc2c3c(c(=O)oc2c1)CCCC3)C(=O)O (stereo not given) | 0 | 7 | -1 | 0
CC1CCC(C(C)C)C(OC(=O)Cn2c(-c3ccc(Cl)cc3)[n+](C)c3ccccc32)C1 (stereo not given) | 0 | 45* | -3 | 4
N#CC1CCCc2c1[nH]c1ccc(Cl)cc21 (stereo not given) | 0 | 39* | -1 | 2
O=C(/C=C/Nc1ccccc1I)c1ccccc1 | 0 | 91* | -1 | -5
O=c1/c(=C/c2ccc(Br)cc2)sc2ncnn12 | 0 | -4 | 10 | 1
N#Cc1cc(-c2ccnc(Nc3ccc(N4CCC(O)CC4)cc3)n2)cc(N2CCOCC2)c1 | 0 | 47* | 13 | 0
CSc1ccc(/C=C/C(=O)OC/C(O)=C(\C#N)c2nc3ccccc3[nH]2)cc1 | 0 | -4 | -11 | 1
COc1ccc(-c2nc(CCn3c(C)nc4ccccc43)no2)cc1 | 0 | 38* | -8 | 2
CCS(=O)(=O)C1=NN2C(=N)/C(=C\c3ccc(Br)o3)C(=O)N=C2S1 | -1 | 0 | 78* | 0
COC(=O)CC1C(C(=O)OC)=[N+]([O-])OC1C(=O)OC (stereo not given) | 0 | 13 | 3 | 1
Cc1cccc(-n2ncc3c(N(C)C4CCCCC4)ncnc32)c1 | 0 | 97* | -17 | 1
Cc1cc(C)c(S(=O)(=O)N2CCN(C)CC2)cc1C | 0 | 11 | 5 | 0
CC(C)(C)c1ccc(C(=O)Nc2nnc(COc3ccccc3)s2)cc1 | 0 | 2 | 2 | 0
O=C1c2ccc(Oc3ccc([N+](=O)[O-])cc3)cc2C(=O)N1c1c[nH]c(=O)[nH]c1=O | 0 | -1 | 4 | 0
CC1=C(C#N)C(c2cccnc2)C2=C(N1)c1ccccc1C2=O (stereo not given) | 0 | 56* | -7 | 0
O=C(NCCCN1CCCC1=O)c1cncc(-c2csc3ccccc23)c1 | 0 | 1 | 4 | -1
CCOP(=O)(CN(Cc1ccco1)C(=S)Nc1c(C)cccc1CC)OCC | 0 | -3 | 8 | 0
Cc1n[nH]c(=O)nc1N/N=C/c1ccccc1O | -1 | 18 | 94* | -7
CCOC(=O)C1=C(c2ccccc2)N=c2s/c(=C\c3ccc4c(c3)OCO4)c(=O)n2C1c1cc(C(C)C)c(OC)cc1C (stereo not given) | 2.7* | -3 | 18 | -1
Oc1ccc(/C=N/Nc2nnc3c(n2)[nH]c2ccccc23)c(O)c1O | -1 | -10 | 111* | 0
COC(=O)CCNC(=O)NC(CCC(C)C)c1c(-n2cccc2)sc2c1CCN(C)C2 (stereo not given) | 0 | -6 | -3 | 2
CCOC(=O)c1nn(-c2ccc3c(c2)OCCO3)cc1O | 0 | 43* | -9 | -4
CC(=O)c1ccc(OCc2ccccc2C#N)c(CSc2ncccn2)c1 | 0 | -20 | 4 | 1
Nc1nccc(-c2ccc3nc(C4COc5ccc(C(=O)NCc6ccccc6)cc5C4)[nH]c3c2)n1 (stereo not given) | 0 | -5 | 4 | -2
C=CCN1C=C/C(=C\C=C(C#N)C#N)c2ccccc21 | -2 | 13 | 68* | -2
